# Assay results from PubChem BioAssay (Tox21).
# A number with no mark means an inactive call. Results filed as inconclusive are left out. A call without a number means that no potency is given here. Calls of active or inactive are those of the source. Calls follow the shape of the dose curve; as a rule, active = well fitted curve in the direction sought with a large enough effect in the repeat runs; inconclusive = weak or mixed curves; inactive = no such curve, though single readings can be large; an effect the other way counts as inactive or inconclusive.
# Key:
# [1] = A CellTox Green Cytotoxicity Assay to monitor cytotoxicity in HEK293 cells - 40 hour (AID 1224871); also: nearly all actives have a fitted effect of over 45% in size
# Outline: (§1)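 Cells (HEK293, 600/well) and dye reagent are dispensed together. After 5 h at 37 C, 23 nL compound is pinned in. Plates stay at 37 C for 40 h with fluorescence read at 0h, 8h, 16h, 24h, 32h and 40h.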
# [2] = qHTS RealTime-Glo MT Cell Viability Assay in HEK293 cells - 16 hour (AID 1224872); also: top concentration of the series differs between compounds; nearly all actives have a fitted effect of over 50% in size
# Outline: (§2)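 Quantitative high-throughput screen of the Tox21 10K library in HEK293: cells and RealTime-Glo reagents plated together, compound added at 5 h, luminescence monitored through 40 h at 37 C.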
# [3] = qHTS RealTime-Glo MT Cell Viability Assay in HepG2 cells - 8 hour (AID 1224873); also: nearly all actives have a fitted effect of over 55% in size
# Outline: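 HepG2 cells mixed with RealTime-Glo MT reagents (NanoLuc plus cell-permeant prosubstrate) were seeded at 600 cells/well, incubated 5 h at 37 C/5% CO2, then pinned with compounds in DMSO; nonlytic luminescence tracked viability during 40 h treatment.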
# [4] = qHTS RealTime-Glo MT Cell Viability Assay in HEK293 cells - 40 hour (AID 1224874); details: RealTime-Glo luminescence; max response: hits give low values; also: nearly all actives have a fitted effect of over 50% in size
# Outline: (§3)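 Real-time viability in HEK293: signal arises when living cells convert a prosubstrate for NanoLuc in the medium, so luminescence tracks viable cell number. Compound (23 nL, DMSO) added 5 h post-seeding; kinetic reads at 0–40 h, 37 C.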
# [5] = A CellTox Green Cytotoxicity Assay to monitor cytotoxicity in HEK293 cells - 24 hour (AID 1224875); also: series mostly up to about 77 µM; nearly all actives have a fitted effect of over 45% in size
# Outline: as §1
# [6] = A CellTox Green Cytotoxicity Assay to monitor cytotoxicity in HepG2 cells - 16 hour (AID 1224876); also: nearly all actives have a fitted effect of over 45% in size
# Outline: (§4)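 Cells and non-lytic dye reagent are dispensed together (600 HepG2 cells/well) and incubated 5 h before DMSO compound transfer. Kinetic fluorescence is then recorded in the same wells during 40 h at 37 C.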
# [7] = qHTS RealTime-Glo MT Cell Viability Assay in HepG2 cells - 32 hour (AID 1224877); also: nearly all actives have a fitted effect of over 55% in size
# Outline: (§5)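 Compound treatment began 5 h after plating HepG2 cells (600/well) with NanoLuc luciferase and prosubstrate. Plates stayed at 37 C for 40 h; luminescence was captured at six time points, 0 h through 40 h.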
# [8] = A CellTox Green Cytotoxicity Assay to monitor cytotoxicity in HepG2 cells - 24 hour (AID 1224878); also: nearly all actives have a fitted effect of over 45% in size; also: potency is read from the fitted curve at half-maximal effect
# Outline: as §4
# [9] = qHTS RealTime-Glo MT Cell Viability Assay in HEK293 cells - 0 hour (AID 1224880)
# Outline: as §3
# [10] = A CellTox Green Cytotoxicity Assay to monitor cytotoxicity in HEK293 cells - 32 hour (AID 1224881); also: nearly all actives have a fitted effect of over 40% in size
# Outline: as §1
# [11] = A CellTox Green Cytotoxicity Assay to monitor cytotoxicity in HepG2 cells - 0 hour (AID 1224882); also: nearly all actives have a fitted effect of over 35% in size
# Outline: as §4
# [12] = A CellTox Green Cytotoxicity Assay to monitor cytotoxicity in HepG2 cells - 32 hour (AID 1224883); also: nearly all actives have a fitted effect of over 50% in size; also: potency is read from the fitted curve at half-maximal effect
# Outline: as §4
# [13] = A CellTox Green Cytotoxicity Assay to monitor cytotoxicity in HEK293 cells - 8 hour (AID 1224884); also: nearly all actives have a fitted effect of over 35% in size
# Outline: as §1
# [14] = qHTS RealTime-Glo MT Cell Viability Assay in HepG2 cells - 16 hour (AID 1224885); also: nearly all actives have a fitted effect of over 50% in size
# Outline: as §5
# [15] = qHTS RealTime-Glo MT Cell Viability Assay in HEK293 cells - 24 hour (AID 1224886)
# Outline: as §2
# [16] = qHTS RealTime-Glo MT Cell Viability Assay in HEK293 cells - 8 hour (AID 1224887)
# Outline: as §3
# [17] = A CellTox Green Cytotoxicity Assay to monitor cytotoxicity in HEK293 cells - 16 hour (AID 1224888); also: nearly all actives have a fitted effect of over 35% in size
# Outline: as §1
# [18] = qHTS RealTime-Glo MT Cell Viability Assay in HepG2 cells - 0 hour (AID 1224889); also: nearly all actives have a fitted effect of over 50% in size
# Outline: as §5
# [19] = A CellTox Green Cytotoxicity Assay to monitor cytotoxicity in HepG2 cells - 8 hour (AID 1224890); also: nearly all actives have a fitted effect of over 45% in size
# Outline: as §4
# [20] = A CellTox Green Cytotoxicity Assay to monitor cytotoxicity in HepG2 cells - 40 hour (AID 1224879); also: nearly all actives have a fitted effect of over 40% in size
# Outline: as §4
SMILES,Potency [1],Potency [2],Potency [3],max response [4] [%],Potency [5],Potency [6],Potency [7],Potency [8],Potency [9],Potency [10],Potency [11],Potency [12],Potency [13],Potency [14],Potency [15],Potency [16],Potency [17],Potency [18],Potency [19],Potency [20]
O=C(O)CCCc1c[nH]c2ccccc12,inactive,inactive,inactive,-0.277,inactive,inactive,inactive,17.4 µM (active),inactive,inactive,inactive,15.5 µM (active),inactive,inactive,inactive,inactive,inactive,inactive,inactive,–
Cc1ccc(N(CC2=NCCN2)c2cccc(O)c2)cc1,inactive,inactive,inactive,-23.3,inactive,inactive,inactive,inactive,inactive,inactive,inactive,inactive,inactive,inactive,–,inactive,inactive,inactive,inactive,inactive
N[C@@H](Cc1cc(I)c(O)c(I)c1)C(=O)O,inactive,inactive,inactive,3.01,inactive,inactive,inactive,inactive,inactive,inactive,inactive,inactive,inactive,inactive,–,inactive,–,inactive,inactive,inactive
CC(C(=O)O)c1ccc(C(=O)c2cccs2)cc1 (stereo not given),inactive,inactive,inactive,0.273,inactive,inactive,inactive,inactive,inactive,inactive,inactive,inactive,inactive,inactive,–,inactive,–,inactive,inactive,inactive
[Cl][Nd]([Cl])[Cl],inactive,inactive,inactive,2.18,inactive,inactive,inactive,inactive,inactive,inactive,inactive,inactive,inactive,inactive,inactive,inactive,–,inactive,inactive,inactive
O=C(O)c1cc(Cl)cc(Cl)c1O,inactive,inactive,inactive,-0.228,inactive,inactive,inactive,inactive,inactive,inactive,inactive,inactive,inactive,inactive,inactive,inactive,inactive,–,inactive,inactive
CCCCCCC(CO)CCCC (stereo not given),inactive,inactive,inactive,4.35,inactive,inactive,inactive,inactive,inactive,inactive,inactive,–,inactive,inactive,inactive,inactive,inactive,inactive,–,inactive
